The values below come from PubChem BioAssay (Tox21).

Assay [1] in a line: qHTS assay to identify small molecule antagonists of the thyroid receptor (TR) signaling pathway (AID 743065). Also: nearly all actives have a fitted effect of over 55% in size. Put shortly: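 GH3.TRE-Luc rat pituitary cells (two TREs driving luciferase) were dosed with compound, then stimulated with 1 nM T3 (final) for 23.5 h at 37 C. ONE-Glo luminescence was the read-out, with CellTiter-Fluor fluorescence as the cytotoxicity counter-screen.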
In general terms: In qHTS, concentration-response curves come from the screen itself.

The subject of assay [2] is thyroid hormone receptor (rat, GH3 cells). Description: qHTS assay to identify small molecule agonists of the thyroid receptor (TR) signaling pathway (AID 743066; calls by dose curve; also: potency is read from the fitted curve at half-maximal effect).
Assay [3] has as its target Estrogen receptor (Homo sapiens) (UniProt P03372). Description: qHTS assay to identify small molecule antagonists of the estrogen receptor alpha (ER-alpha) signaling pathway (AID 743069; active = well fitted curve in the direction sought with a large enough effect in the signal ratio in the repeat runs, not every such curve was filed as active; the % refers to the signal ratio). Put shortly: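 Reporter cells (ER-alpha-bla, HEK293 background) are conditioned overnight in stripped-serum medium (2% charcoal-stripped FBS). Compound and 17beta-estradiol exposure runs 18 hr at 37C, 5% CO2.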

A short description of assay [4]: qHTS assay to identify small molecule antagonists of the estrogen receptor alpha (ER-alpha) signaling pathway - cell viability counter screen (AID 743074; calls by dose curve;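 also: HEK293 cells carrying ER-alpha-UAS-bla reporter stimulated with 17beta-estradiol; nearly all actives have a fitted effect of over 45% in size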).
The target in assay [5] is Estrogen receptor (Homo sapiens) (UniProt P03372). The experiment in a line: qHTS assay to identify small molecule agonists of the estrogen receptor alpha (ER-alpha) signaling pathway (AID 743075; calls by dose curve;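 also: HEK293 GripTite cells with ER-alpha and UAS-driven beta-lactamase reporter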).
Assay [6] has the same target. Description: qHTS assay to identify small molecule agonists of the estrogen receptor alpha (ER-alpha) signaling pathway using the BG1 cell line (AID 743079). Also: nearly all actives have a fitted effect of over 20% in size. Also: potency is read from the fitted curve at half-maximal effect. The following applies: BG1Luc4E2 cells, ERE-luciferase agonist, 22 h; activation: at 70.3 µM (top of the series) unless noted.
A short description of assay [7]: qHTS assay to identify small molecule antagonists of the estrogen receptor alpha (ER-alpha) signaling pathway using the BG1 cell line (AID 743080; calls by dose curve;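 also: BG1 cells stimulated with 17beta-estradiol alongside compound; nearly all actives have a fitted effect of over 25% in size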). Put shortly: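 BG1Luc4E2, endogenous ER-alpha, 4xERE-luc; 5 d charcoal-stripped FBS, phenol red free; 24 h plating; cpd + 17beta-estradiol 21.5 h, 37 C/5% CO2; CellTiter-Fluor viability 30 min, then ONE-Glo luciferase 30 min RT.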

The nature of assay [8]: qHTS assay to identify small molecule antagonists of the estrogen receptor alpha (ER-alpha) signaling pathway using the BG1 cell line - cell viability counter screen (AID 743081).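 Also: compound given together with 17beta-estradiol as the ER stimulus; nearly all actives have a fitted effect of over 45% in size.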
For another assay, the target named is Aromatase (Homo sapiens) (UniProt P11511). The experiment in a line: qHTS assay to identify aromatase inhibitors (AID 743083). Also: nearly all actives have a fitted effect of over 55% in size.
Assay [9] is described as follows: qHTS assay to identify aromatase inhibitors - cell viability counter screen (AID 743084).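 Also: cells stimulated with testosterone during compound exposure; nearly all actives have a fitted effect of over 55% in size.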
Assay [10] has as its target Aryl hydrocarbon receptor (Homo sapiens) (UniProt P35869). The experiment in a line: qHTS assay to identify small molecule that activate the aryl hydrocarbon receptor (AhR) signaling pathway (AID 743085).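 Also: HG2L7.5c1 human HepG2 liver cells with stably integrated DRE-driven firefly reporter; nearly all actives have a fitted effect of over 15% in size.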 A digest of the protocol:
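HepG2 cells (HG2L7.5c1) stably carrying a firefly luciferase reporter driven by 20 dioxin responsive elements were exposed to compound for 24 h at 37C after a 5 h settling period; luminescence rise (ONE-Glo) indicated activation.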

The nature of assay [11]: qHTS assay to identify small molecule that activate the aryl hydrocarbon receptor (AhR) signaling pathway - cell viability counter screen (AID 743086).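 Also: HepG2 liver cells carrying the AhR DRE luciferase reporter; nearly all actives have a fitted effect of over 45% in size.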 Put shortly:
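HepG2-AhR-luc (HG2L7.5c1) cells, 4000/well, treated 24 h at 37 C with compound; viability measured as CellTiter-Fluor fluorescence after 30 min in the same wells as the luciferase read.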

Assay [12] concerns the target Peroxisome proliferator-activated receptor gamma (Homo sapiens) (UniProt P37231). The experiment in a line: qHTS assay to identify small molecule agonists of the peroxisome proliferator-activated receptor gamma (PPARg) signaling pathway (AID 743094; active = well fitted activation curve with a large enough effect in the signal ratio in the repeat runs, not every such curve was filed as active; the % refers to the signal ratio). Put shortly:
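GeneBLAzer PPARg UAS-bla HEK293H cells carrying a stably integrated beta-lactamase reporter were pre-incubated 5 h at 37C, then exposed to compounds in DMSO for 17 h at 37C; LiveBLAzer B/G FRET substrate was added for 1 h at room temperature and fluorescence read.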

Assay [13] has the same target. Description: qHTS assay to identify small molecule antagonists of the peroxisome proliferator-activated receptor gamma (PPARg) signaling pathway (AID 743191; calls by dose curve; also: nearly all actives have a fitted effect of over 30% in size). Put shortly: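 GeneBLAzer PPARg UAS-bla HEK293H cells, 5 h post-plating, exposed to compounds 17 h at 37C. LiveBLAzer B/G FRET substrate added for 1 h at room temperature; beta-lactamase reporter read by fluorescence intensity.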

Assay [14] can be described thus: qHTS assay to identify small molecule antagonists of the peroxisome proliferator-activated receptor gamma (PPARg) signaling pathway - cell viability counter screen (AID 743194). Also: nearly all actives have a fitted effect of over 55% in size. The following applies: Potency: co-treated with 50 nM rosiglitazone unless noted. Put shortly:
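Cytotoxicity counter screen in PPARg-bla HEK293H cells, same wells as reporter assay. Compounds plus 50 nM rosiglitazone (final) for 17 h at 37 C, then viability read by CellTiter-Glo luminescence.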

The nature of assay [15]: qHTS assay for small molecule agonists of the antioxidant response element (ARE) signaling pathway - cell viability counter screen (AID 743203; calls by dose curve; also: nearly all actives have a fitted effect of over 55% in size). Put shortly: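 CellSensor ARE-bla HepG2 cells, 2,000 per well, rested 5 hrs at 37C/5% CO2, then exposed to compound in DMSO for 16 hrs; viability read as CellTiter-Glo luminescence after 30 min at room temperature, in the reporter wells.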

Assay [16] in a line: qHTS assay for small molecule activators of the heat shock response signaling pathway (AID 743210; active = well fitted activation curve with a large enough effect in the signal ratio in the repeat runs, with a control signal flat, not every such curve was filed as active; the % refers to the signal ratio;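 also: HeLa cells with beta-lactamase reporter driven by heat shock elements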). A digest of the protocol: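 Quantitative high-throughput format using an engineered HeLa line in which heat shock response elements drive beta-lactamase; after 5 h with compound, cells received a B/G FRET substrate and fluorescence was read.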
Assay [17] can be described thus: qHTS assay to identify small molecule agonists of the peroxisome proliferator-activated receptor delta (PPARd) signaling pathway - cell viability counter screen (AID 743211). Also: nearly all actives have a fitted effect of over 55% in size. A digest of the protocol:
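PPARd-bla HEK293H cells (UAS-beta-lactamase reporter) were treated with compounds for 17 h at 37 C. Viability was then read in the same wells by CellTiter-Glo luminescence after 30 min at room temperature.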

A short description of assay [18]: qHTS assay for small molecule agonists of the antioxidant response element (ARE) signaling pathway (AID 743202; active = well fitted activation curve with a large enough effect in the signal ratio in the repeat runs, not every such curve was filed as active; the % refers to the signal ratio). A digest of the protocol:
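Agonist mode reporter screen: HepG2 cells with ARE-controlled beta-lactamase are incubated with test compounds for 16 h at 37 C, and beta-lactamase activity is measured as fluorescence of cleaved B/G FRET substrate.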

The nature of assay [19]: qHTS assay for small molecule activators of the heat shock response signaling pathway - cell viability counter screen (AID 743209). Also: nearly all actives have a fitted effect of over 50% in size. A digest of the protocol:
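CellSensor HSE-bla HeLa cells, plated overnight at 37 C/5% CO2, were exposed to compounds in DMSO for 5 h at 37 C. Viability was then read in the same wells by CellTiter-Glo luminescence after 30 min at room temperature.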

The structures appear in SMILES notation. Values joined by “and” are separate entries in the source; they are usually repeats but may differ in a detail not shown here. Identical values can stand only once. Results filed as inconclusive are left out. A structure can be active in one record and inactive in another. Active and inactive are the calls of the source. Unless noted, calls follow the shape of the dose curve; as a rule, active = well fitted curve in the direction sought with a large enough effect in the repeat runs; inconclusive = weak or mixed curves; inactive = no such curve, though single readings can be large; an effect the other way counts as inactive or inconclusive.

Sequence of Estrogen receptor (Homo sapiens) (P03372 whole entry, looked up): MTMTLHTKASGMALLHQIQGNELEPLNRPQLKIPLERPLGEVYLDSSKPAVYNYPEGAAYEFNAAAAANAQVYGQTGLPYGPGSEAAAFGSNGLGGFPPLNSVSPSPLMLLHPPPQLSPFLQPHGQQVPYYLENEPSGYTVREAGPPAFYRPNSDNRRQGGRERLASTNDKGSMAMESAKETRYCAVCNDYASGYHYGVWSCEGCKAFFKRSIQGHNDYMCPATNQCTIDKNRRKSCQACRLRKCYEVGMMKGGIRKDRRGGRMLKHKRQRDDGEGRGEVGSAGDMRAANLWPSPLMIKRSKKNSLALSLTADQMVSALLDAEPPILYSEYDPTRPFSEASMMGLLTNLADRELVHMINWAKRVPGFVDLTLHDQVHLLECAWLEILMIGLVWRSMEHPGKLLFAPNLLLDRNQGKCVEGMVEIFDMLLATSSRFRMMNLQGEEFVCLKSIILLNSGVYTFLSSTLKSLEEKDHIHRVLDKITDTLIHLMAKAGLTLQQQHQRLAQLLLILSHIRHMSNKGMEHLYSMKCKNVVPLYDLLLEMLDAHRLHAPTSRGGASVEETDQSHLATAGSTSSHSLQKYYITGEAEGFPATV
Sequence of Aryl hydrocarbon receptor (Homo sapiens) (P35869 whole entry, looked up): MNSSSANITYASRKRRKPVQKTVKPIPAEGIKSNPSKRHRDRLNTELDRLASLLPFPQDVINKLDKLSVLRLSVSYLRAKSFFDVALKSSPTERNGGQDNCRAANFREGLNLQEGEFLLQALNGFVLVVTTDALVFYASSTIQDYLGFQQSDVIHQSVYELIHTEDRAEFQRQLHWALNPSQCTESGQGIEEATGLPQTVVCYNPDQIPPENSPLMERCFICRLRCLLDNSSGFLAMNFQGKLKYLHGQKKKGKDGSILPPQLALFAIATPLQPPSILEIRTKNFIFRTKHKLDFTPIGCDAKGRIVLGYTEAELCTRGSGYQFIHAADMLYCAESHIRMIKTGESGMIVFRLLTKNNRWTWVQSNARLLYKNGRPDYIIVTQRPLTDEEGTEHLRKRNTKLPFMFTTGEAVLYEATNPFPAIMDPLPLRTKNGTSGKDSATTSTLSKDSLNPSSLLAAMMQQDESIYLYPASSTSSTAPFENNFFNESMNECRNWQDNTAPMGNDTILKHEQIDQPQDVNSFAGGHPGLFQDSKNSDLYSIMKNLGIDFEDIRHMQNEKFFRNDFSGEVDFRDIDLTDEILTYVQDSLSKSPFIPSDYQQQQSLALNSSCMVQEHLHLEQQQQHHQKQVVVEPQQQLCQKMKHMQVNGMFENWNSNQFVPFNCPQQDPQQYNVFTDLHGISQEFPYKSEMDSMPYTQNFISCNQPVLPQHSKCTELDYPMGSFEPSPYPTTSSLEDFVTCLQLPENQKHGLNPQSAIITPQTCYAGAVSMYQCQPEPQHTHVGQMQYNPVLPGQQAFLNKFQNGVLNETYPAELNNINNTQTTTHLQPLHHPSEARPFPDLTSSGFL
Sequence of Peroxisome proliferator-activated receptor gamma (Homo sapiens) (P37231 whole entry, looked up): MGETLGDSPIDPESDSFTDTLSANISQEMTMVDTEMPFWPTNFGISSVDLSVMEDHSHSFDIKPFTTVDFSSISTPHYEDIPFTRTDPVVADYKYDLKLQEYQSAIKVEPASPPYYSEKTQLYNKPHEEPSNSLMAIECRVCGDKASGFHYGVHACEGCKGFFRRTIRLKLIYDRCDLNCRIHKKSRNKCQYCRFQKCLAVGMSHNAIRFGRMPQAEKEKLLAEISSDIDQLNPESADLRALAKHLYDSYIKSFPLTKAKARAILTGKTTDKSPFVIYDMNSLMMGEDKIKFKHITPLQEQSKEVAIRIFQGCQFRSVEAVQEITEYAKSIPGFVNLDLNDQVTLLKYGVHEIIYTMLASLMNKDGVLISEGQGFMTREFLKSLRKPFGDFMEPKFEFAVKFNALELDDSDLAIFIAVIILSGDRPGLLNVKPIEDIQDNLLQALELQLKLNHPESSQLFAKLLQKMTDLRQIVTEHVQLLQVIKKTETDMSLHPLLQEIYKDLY
Sequence of Aromatase (Homo sapiens) (P11511 whole entry, looked up): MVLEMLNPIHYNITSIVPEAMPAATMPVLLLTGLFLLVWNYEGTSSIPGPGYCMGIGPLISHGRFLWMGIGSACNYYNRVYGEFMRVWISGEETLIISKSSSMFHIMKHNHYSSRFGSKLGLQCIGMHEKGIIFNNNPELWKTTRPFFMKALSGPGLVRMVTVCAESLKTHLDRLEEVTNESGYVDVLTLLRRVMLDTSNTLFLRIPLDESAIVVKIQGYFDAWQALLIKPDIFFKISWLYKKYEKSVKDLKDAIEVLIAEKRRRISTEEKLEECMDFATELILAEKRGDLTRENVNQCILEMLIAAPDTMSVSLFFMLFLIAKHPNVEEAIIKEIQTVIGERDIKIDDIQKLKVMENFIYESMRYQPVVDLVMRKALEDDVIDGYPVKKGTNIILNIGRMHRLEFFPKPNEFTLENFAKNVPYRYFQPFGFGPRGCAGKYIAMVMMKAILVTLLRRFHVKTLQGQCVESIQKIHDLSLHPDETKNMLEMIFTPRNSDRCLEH

In the case of `OC[C@H]1O[C@@H](Oc2ccc(O)cc2)[C@H](O)[C@@H](O)[C@@H]1O`, the Potency entry in [1], in assay [2], in [3], in assay [4], in assay [5] and in assay [6] was “inactive” throughout. The Potency result (in assay [7]; in assay [8]; with Aromatase (Homo sapiens); in assay [9]; in [10]; in assay [11]) was “inactive” throughout. Further, the Potency result in [12], in assay [13], in assay [14], in [15], in [16] and in assay [17] was “inactive” throughout.

For the compound `COc1ccc([C@@H]2CC(=O)c3c(O)cc(O[C@@H]4O[C@H](CO[C@@H]5O[C@@H](C)[C@H](O)[C@@H](O)[C@H]5O)[C@@H](O)[C@H](O)[C@H]4O)cc3O2)cc1OC`, the Potency entry in assay [1], in [2], in [3], in [4], in assay [5] and in [6] was “inactive” in each case. In addition, the Potency entry (in assay [7]; in assay [8]; with Aromatase (Homo sapiens); in assay [9]; in [10]; in assay [11]) was “inactive” throughout. Moreover, the Potency entry in [12], in assay [13], in assay [14], in assay [18], in [15] and in [19] was “inactive” in each case. In assay [16], the Potency entry was “inactive”.

As for `OCC(O)CS` (centres undefined), the Potency entry in assay [1], in assay [2], in assay [3], in assay [4], in assay [5] and in assay [7] was “inactive” in each case. The Potency result (in [8]; with Aromatase (Homo sapiens); in assay [9]; in [10]; in assay [11]; in assay [12]) was “inactive” throughout. For the same compound, the Potency result in assay [13], in assay [14], in [18], in assay [15], in [16] and in assay [17] was “inactive” in each case. Moreover, in assay [6], the Potency was 11.9 µM (active) and inactive.

For the compound `Cc1ccc(C(C)C)cc1`, the Potency entry in assay [1], in assay [2], in assay [3], in [4], in assay [5] and in [6] was “inactive” in each case. Besides, the Potency result (in assay [7]; in [8]; in the assay with Aromatase (Homo sapiens); in assay [9]; in assay [10]; in assay [11]) was “inactive” in each case. For the same compound, the Potency entry in assay [12], in assay [13], in assay [14], in assay [18], in assay [15] and in [19] was “inactive” in each case. The Potency result in [16] and in [17] was “inactive” each time.

Turning to `CCCCCCCC(=O)O`, the Potency entry in [1], in assay [2], in assay [3], in assay [4], in assay [5] and in [6] was “inactive” in each case. In addition, the Potency result (in assay [7]; in assay [8]; in the assay with Aromatase (Homo sapiens); in [9]; in assay [10]; in [11]) was “inactive” each time. The Potency result in assay [12], in [14], in assay [15] and in [16] was “inactive” each time.

`Cc1ccccc1Cl`: the Potency result in assay [1], in assay [2], in assay [3], in [4], in assay [5] and in assay [6] was “inactive” in each case. Further, the Potency entry (in assay [7]; in [8]; with Aromatase (Homo sapiens); in assay [9]; in [10]; in assay [11]) was “inactive” each time. Also, the Potency result in [12], in assay [13], in [14], in [18], in [15] and in assay [19] was “inactive” throughout. Moreover, the Potency entry in assay [16] and in assay [17] was “inactive” in each case.

For the compound `O=C1CCCCCCCCCCC1`, the Potency result in assay [1], in assay [2], in assay [3], in assay [4], in assay [5] and in [6] was “inactive” each time. The Potency entry (in [7]; in [8]; with Aromatase (Homo sapiens); in assay [9]; in assay [10]; in assay [11]) was “inactive” each time. The Potency entry in assay [12], in [13], in assay [14], in assay [15], in assay [19] and in assay [16] was “inactive” each time.

In the case of `Cc1cccc(C)c1[N+](=O)[O-]`, the Potency result (in [1]; in assay [4]; in assay [8]; with Aromatase (Homo sapiens); in assay [9]; in assay [10]) was “inactive” in each case. In addition, the Potency result in assay [11], in assay [12], in assay [13], in [14], in assay [15] and in assay [19] was “inactive” throughout. For the same compound, the Potency entry in assay [16] is “inactive”. For the same compound, the Potency entry in [2] is “inactive and 61.1 µM (active)”.
